Measured values taken from the supplement of paper PMC10849652.
Targets with a hit are over-represented here; the source holds about 8,800 in all. About 0.5% of all pairs of compound and target were hits. A number with no mark means an inactive call.

Assays:
Test in all cases: log2 fold change, soluble protein after heating vs DMSO (PISA); higher = thermal stabilisation; K562 lysate, 10 uM; active = over 0.2 and 3.5 SD of the protein, either way, in both replicates (recomputed)
[1] = compound: CCCS(=O)(=O)Nc1ccc(F)c(C(=O)c2c[nH]c3ncc(-c4ccc(Cl)cc4)cc23)c1F [vemurafenib]
Method in brief: (§1)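 Dounce homogenisation of K562 pellets in PBS pH 7.4 with 1 mM MgCl2 produced a crude extract, used at 1 mg/mL protein. Exposure to 10 μM compound lasted 30 min, and aliquots were then heated for 3 min across 48°C-58°C, pooled and brought to 0.5% NP-40 at 4°C. The supernatant after 21,000xg for 90 min was quantified by TMTpro 16plex LC-MS/MS with channel sums equalised. Duplicate values are given as log-two fold change in thermal stability relative to solvent controls.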

[2] = compound: CCCS(=O)(=O)Nc1ccc(F)c(C(=O)c2c[nH]c3ncc(Cl)cc23)c1F
Method in brief: as §1

[3] = compound: CCN(CCCOc1ccc2c(Nc3cc(CC(=O)Nc4cccc(F)c4)[nH]n3)ncnc2c1)CCOP(=O)(O)O [barasertib]
Method in brief: as §1

[4] = compound: CC[C@@H]1C(=O)N(C)c2cnc(Nc3ccc(C(=O)NC4CCN(C)CC4)cc3OC)nc2N1C1CCCC1
Method in brief: as §1

[5] = compound: CC[C@@H]1C(=O)N(C)c2cnc(Nc3ccc(C(=O)N[C@H]4CC[C@H](N5CCN(CC6CC6)CC5)CC4)cc3OC)nc2N1C(C)C [volasertib]
Method in brief: as §1

[6] = compound: CCn1c(C(=O)N(C2CC2)C2CC2)cc2c3c(ncn3C)c(Nc3cc(C)n(C)n3)nc21
Method in brief: as §1

[7] = compound: CCn1cc(-c2ccnc3[nH]c(-c4cccc(CN(C)C)c4)cc23)c(-c2ccc(NC(=O)N(C)C)cc2)n1
Method in brief: as §1

[8] = compound: CN1CCC(CNc2ccc3ncc(-c4cccc(OC(F)(F)F)c4)n3n2)CC1
Method in brief: as §1

[9] = compound: CN1CCN(CCOc2cc(OC3CCOCC3)c3c(Nc4c(Cl)ccc5c4OCO5)ncnc3c2)CC1 [saracatinib]
Method in brief: as §1

[10] = compound: CN1CCN(c2nc(C3=C(c4c[nH]c5ccccc45)C(=O)NC3=O)c3ccccc3n2)CC1 [sotrastaurin]
Method in brief: as §1

[11] = compound: CN1CC[C@H](c2c(O)cc(O)c3c(=O)cc(-c4ccccc4Cl)oc23)[C@H](O)C1 [alvocidib]
Method in brief: as §1

[12] = compound: CN1CCc2c(c3ccccc3n2Cc2ccc(C(=O)NO)cc2)C1 [Tubastatin A]
Method in brief: as §1

[13] = compound: CNC(=O)C1=CC=CC=C1NC2=NC(=NC=C2Cl)NC3=C(C=C(C=C3)N4CCOCC4)OC
Method in brief: as §1

[14] = compound: CNC(=O)c1ccc(Nc2ncc(C(F)(F)F)c(NCc3nccnc3N(C)S(C)(=O)=O)n2)cc1 [defactinib]
Method in brief: as §1

[15] = compound: CNc1nc(-c2ccc3c(N)n[nH]c3c2)cc(N2C[C@@H](C(=O)NC3CCCCC3)CC[C@H]2C)n1
Method in brief: as §1

[16] = compound: COC(=O)N[C@@H](C)CNc1nccc(-c2cn(C(C)C)nc2-c2cc(Cl)cc(NS(C)(=O)=O)c2F)n1 [encorafenib]
Method in brief: as §1

[17] = compound: COC(=O)[C@H](CCSC)NC(=O)C1=C(C=C(C=C1)NC[C@H](CS)N)C2=CC=CC=C2
Method in brief: as §1

[18] = compound: COc1cc(Nc2ncc3c(n2)-c2ccc(Cl)cc2C(c2c(F)cccc2OC)=NC3)ccc1C(=O)O [alisertib]
Method in brief: as §1

[19] = compound: COc1cc2nc(-c3cc(F)ccc3O)nc(N[C@@H]3CNC[C@H]3C(C)(C)O)c2cc1OC
Method in brief: as §1

[20] = compound: COc1cc2ncnc(Nc3ccc(F)c(Cl)c3)c2cc1OCCCN1CCOCC1 [gefitinib]
Method in brief: as §1

UniProt Q5T4S7, sequence (Q5T4S7 whole entry, looked up): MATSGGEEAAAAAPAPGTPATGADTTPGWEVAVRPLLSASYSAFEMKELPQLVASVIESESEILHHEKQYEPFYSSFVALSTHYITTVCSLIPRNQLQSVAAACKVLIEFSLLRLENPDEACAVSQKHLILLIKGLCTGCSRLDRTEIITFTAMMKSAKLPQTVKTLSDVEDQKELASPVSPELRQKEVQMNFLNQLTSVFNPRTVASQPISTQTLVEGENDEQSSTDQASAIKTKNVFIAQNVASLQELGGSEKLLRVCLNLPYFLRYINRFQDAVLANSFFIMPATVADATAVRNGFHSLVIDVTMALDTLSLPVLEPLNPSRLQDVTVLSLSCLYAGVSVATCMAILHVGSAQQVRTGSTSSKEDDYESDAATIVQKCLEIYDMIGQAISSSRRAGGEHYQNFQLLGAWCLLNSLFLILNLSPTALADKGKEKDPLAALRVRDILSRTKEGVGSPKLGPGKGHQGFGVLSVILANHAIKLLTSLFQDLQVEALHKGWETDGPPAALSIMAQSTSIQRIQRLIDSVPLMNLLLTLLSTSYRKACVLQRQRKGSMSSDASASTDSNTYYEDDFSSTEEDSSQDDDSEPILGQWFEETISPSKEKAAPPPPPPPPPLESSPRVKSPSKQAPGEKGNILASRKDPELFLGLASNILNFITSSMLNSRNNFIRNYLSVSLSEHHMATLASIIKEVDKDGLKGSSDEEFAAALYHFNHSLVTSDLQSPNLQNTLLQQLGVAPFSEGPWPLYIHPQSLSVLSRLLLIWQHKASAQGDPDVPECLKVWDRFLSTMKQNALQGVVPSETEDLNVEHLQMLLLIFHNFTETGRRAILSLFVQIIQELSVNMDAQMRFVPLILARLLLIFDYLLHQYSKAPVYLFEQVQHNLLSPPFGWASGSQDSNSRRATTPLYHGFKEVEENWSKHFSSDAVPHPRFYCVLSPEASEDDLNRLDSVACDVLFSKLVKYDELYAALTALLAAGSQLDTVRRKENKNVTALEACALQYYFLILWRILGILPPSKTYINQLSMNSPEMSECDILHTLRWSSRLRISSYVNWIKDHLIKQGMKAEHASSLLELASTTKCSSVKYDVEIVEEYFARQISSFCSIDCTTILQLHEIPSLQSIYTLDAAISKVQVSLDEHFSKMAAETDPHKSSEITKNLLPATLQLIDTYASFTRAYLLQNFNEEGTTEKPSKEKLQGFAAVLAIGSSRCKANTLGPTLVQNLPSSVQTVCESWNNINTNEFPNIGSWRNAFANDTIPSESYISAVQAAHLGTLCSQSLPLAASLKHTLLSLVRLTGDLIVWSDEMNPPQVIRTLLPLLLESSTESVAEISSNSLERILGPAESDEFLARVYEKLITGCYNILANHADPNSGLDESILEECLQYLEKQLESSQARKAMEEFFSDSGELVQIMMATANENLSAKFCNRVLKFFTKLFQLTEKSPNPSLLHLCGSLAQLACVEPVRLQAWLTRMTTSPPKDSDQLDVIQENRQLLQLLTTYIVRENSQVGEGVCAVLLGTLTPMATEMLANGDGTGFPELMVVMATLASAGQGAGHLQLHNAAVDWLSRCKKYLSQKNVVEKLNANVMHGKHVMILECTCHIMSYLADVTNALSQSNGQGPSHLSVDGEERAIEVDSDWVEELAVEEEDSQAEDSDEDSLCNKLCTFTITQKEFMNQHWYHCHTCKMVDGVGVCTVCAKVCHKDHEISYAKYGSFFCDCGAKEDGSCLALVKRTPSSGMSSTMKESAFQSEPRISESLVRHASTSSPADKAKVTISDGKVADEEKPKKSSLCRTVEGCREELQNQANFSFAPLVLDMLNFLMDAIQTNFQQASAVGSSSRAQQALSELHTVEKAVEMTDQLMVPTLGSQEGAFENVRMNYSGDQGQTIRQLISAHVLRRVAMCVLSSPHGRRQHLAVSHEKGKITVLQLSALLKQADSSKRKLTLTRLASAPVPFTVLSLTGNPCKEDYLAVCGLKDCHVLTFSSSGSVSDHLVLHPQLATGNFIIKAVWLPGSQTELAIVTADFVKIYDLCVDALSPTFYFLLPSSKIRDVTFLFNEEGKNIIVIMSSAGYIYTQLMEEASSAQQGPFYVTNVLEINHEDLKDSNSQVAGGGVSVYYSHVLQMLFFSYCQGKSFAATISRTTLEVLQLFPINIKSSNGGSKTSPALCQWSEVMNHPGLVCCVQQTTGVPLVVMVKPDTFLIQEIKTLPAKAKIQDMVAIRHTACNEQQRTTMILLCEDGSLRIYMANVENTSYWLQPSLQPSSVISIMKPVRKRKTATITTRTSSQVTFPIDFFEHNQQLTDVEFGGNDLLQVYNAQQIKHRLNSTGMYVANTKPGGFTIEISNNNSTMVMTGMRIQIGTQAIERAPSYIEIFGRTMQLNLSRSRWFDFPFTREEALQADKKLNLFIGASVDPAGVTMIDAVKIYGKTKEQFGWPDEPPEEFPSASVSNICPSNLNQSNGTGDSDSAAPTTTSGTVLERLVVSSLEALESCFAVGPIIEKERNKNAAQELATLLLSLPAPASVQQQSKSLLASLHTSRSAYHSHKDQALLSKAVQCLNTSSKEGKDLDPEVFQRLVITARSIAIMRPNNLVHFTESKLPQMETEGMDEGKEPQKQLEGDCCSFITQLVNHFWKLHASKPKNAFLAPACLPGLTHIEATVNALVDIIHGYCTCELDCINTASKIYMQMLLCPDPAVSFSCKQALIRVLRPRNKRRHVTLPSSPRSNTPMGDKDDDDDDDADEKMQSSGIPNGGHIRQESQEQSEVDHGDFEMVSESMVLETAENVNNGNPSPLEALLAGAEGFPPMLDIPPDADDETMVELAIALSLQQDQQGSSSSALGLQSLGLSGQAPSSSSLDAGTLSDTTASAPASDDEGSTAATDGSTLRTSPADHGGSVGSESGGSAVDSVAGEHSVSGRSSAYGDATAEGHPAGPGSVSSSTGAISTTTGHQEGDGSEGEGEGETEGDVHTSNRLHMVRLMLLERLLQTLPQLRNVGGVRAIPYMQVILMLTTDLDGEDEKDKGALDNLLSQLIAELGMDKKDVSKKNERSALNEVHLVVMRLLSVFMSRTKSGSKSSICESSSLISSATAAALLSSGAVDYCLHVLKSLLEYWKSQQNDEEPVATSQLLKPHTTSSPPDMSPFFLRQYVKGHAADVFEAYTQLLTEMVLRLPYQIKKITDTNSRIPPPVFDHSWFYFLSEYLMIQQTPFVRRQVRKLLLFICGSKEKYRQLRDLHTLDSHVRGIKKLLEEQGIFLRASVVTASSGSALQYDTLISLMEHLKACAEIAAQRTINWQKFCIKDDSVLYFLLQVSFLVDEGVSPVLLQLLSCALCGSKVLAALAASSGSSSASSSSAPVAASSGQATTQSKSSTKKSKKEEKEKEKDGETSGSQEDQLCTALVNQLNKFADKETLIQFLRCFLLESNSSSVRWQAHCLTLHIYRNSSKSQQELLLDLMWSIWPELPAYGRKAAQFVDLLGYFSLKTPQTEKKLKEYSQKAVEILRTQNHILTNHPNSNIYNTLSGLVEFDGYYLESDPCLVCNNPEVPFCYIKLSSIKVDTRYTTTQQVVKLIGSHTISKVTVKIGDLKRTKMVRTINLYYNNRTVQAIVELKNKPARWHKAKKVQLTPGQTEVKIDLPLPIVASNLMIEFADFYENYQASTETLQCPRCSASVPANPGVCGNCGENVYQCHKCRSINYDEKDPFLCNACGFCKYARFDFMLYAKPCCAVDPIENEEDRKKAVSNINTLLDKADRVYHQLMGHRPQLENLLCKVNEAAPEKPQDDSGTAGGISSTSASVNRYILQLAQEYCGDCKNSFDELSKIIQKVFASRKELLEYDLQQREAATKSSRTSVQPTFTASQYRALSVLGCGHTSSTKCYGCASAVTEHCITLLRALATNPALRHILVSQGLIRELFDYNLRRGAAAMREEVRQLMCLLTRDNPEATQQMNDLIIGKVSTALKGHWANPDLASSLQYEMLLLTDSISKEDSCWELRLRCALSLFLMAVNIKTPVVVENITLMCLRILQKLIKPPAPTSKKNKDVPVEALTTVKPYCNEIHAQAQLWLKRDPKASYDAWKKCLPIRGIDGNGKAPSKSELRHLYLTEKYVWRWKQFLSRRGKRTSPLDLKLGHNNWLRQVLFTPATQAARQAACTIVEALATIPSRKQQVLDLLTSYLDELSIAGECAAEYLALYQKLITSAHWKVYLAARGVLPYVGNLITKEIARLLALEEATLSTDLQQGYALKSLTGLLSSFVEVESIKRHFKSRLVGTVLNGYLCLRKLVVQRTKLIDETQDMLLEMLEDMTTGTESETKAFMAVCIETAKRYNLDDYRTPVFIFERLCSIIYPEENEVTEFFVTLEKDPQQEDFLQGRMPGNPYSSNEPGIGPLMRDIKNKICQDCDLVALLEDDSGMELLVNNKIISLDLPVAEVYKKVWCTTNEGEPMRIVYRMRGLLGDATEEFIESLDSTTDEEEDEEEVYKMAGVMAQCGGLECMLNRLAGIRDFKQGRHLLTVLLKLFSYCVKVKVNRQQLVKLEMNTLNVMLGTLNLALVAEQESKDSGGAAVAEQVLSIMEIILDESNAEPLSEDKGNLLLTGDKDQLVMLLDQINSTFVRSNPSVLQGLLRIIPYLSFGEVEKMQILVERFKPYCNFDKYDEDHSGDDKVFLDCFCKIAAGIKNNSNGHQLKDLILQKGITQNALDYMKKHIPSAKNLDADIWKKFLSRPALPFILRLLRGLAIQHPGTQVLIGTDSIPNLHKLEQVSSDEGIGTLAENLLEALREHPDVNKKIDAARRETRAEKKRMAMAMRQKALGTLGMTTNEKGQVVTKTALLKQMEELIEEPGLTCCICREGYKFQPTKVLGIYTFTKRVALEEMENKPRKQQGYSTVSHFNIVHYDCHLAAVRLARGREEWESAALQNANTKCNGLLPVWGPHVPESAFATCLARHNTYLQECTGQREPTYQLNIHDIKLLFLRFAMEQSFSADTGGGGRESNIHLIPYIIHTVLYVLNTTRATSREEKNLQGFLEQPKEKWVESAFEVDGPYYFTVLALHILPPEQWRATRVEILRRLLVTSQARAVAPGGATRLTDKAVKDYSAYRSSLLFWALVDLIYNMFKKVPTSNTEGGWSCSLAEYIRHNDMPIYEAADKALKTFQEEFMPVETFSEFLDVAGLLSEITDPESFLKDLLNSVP

| Target | log2 fold change [1] | log2 fold change [2] | log2 fold change [3] | log2 fold change [4] | log2 fold change [5] | log2 fold change [6] | log2 fold change [7] | log2 fold change [8] | log2 fold change [9] | log2 fold change [10] | log2 fold change [11] | log2 fold change [12] | log2 fold change [13] | log2 fold change [14] | log2 fold change [15] | log2 fold change [16] | log2 fold change [17] | log2 fold change [18] | log2 fold change [19] | log2 fold change [20] |
| --- | --- | --- | --- | --- | --- | --- | --- | --- | --- | --- | --- | --- | --- | --- | --- | --- | --- | --- | --- | --- |
| TPP2 (UniProt P29144) | -0.015 | 0.01 | -0.024 | -0.016 | -0.023 | 0.009 | 0.025 | -0.012 | -0.016 | -0.009 | 0.018 | -0.028 | -0.014 | -0.014 | -0.03 | 0 | 0.068 | -0.02 | 0 | 0.008 |
| TIAL1 isoform 2 (UniProt Q01085) | -0.009 | 0.014 | -0.023 | 0.072 | 0.005 | 0.002 | -0.076 | 0.056 | -0.02 | -0.017 | -0.005 | 0.05 | -0.015 | 0.006 | -0.005 | 0.009 | -0.053 | 0.027 | 0.013 | 0.041 |
| TBC1D23 (UniProt Q9NUY8) | -0.003 | 0.011 | 0 | -0.027 | -0.029 | -0.012 | -0.058 | 0.023 | 0.012 | 0.017 | 0 | -0.076 | 0.025 | -0.006 | 0.05 | -0.009 | -0.019 | -0.014 | 0.002 | -0.006 |
| UBE2L6 (UniProt O14933) | 0.031 | -0.035 | 0.229 | 0.041 | 0.008 | 0.022 | 0.037 | -0.115 | -0.034 | -0.03 | 0.034 | -0.051 | 0.082 | 0.065 | -0.005 | 0.06 | -0.36 (active) | 0.004 | -0.026 | 0.092 |
| UBAP2 (UniProt Q5T6F2) | 0.009 | 0.016 | -0.007 | 0.071 | -0.002 | 0.004 | -0.172 | 0.106 | 0.028 | 0.02 | -0.081 | 0.026 | -0.026 | -0.003 | 0.005 | 0.033 | -0.021 | 0.005 | 0.011 | 0.014 |
| TMEM199 (UniProt Q8N511) | 0 | 0.026 | 0.009 | 0.023 | 0 | -0.003 | -0.06 | 0.054 | 0.048 | 0.035 | -0.032 | 0.097 | -0.035 | -0.023 | -0.001 | -0.011 | -0.093 | 0 | -0.007 | 0.001 |
| UBR4 (UniProt Q5T4S7) | -0.003 | 0.016 | 0.02 | -0.037 | -0.03 | 0.019 | -0.034 | -0.031 | 0.01 | 0.007 | 0.009 | -0.06 | 0.006 | 0.006 | -0.034 | 0.003 | 0.018 | 0.001 | 0.001 | -0.029 |
| TCF3 (UniProt P15923) | -0.01 | 0.002 | 0.012 | 0.129 | 0.002 | 0.047 | 0.028 | 0.043 | -0.158 | 0.002 | -0.039 | -0.066 | 0.034 | 0.089 | 0.19 | 0.135 | -0.051 | 0.047 | 0.027 | 0.023 |
| TUBGCP4 (UniProt Q9UGJ1) | 0.088 | 0.028 | 0.116 | 0.039 | -0.027 | 0.026 | 0.013 | -0.077 | 0.025 | 0.109 | 0 | -0.081 | 0.007 | -0.023 | -0.025 | -0.049 | 0.047 | -0.007 | -0.018 | -0.043 |
| TMEM263 (UniProt Q8WUH6) | 0.086 | -0.024 | 0.19 | 0.133 | 0.023 | 0.097 | -0.034 | -0.242 | 0.109 | -0.003 | 0.013 | 0.266 | 0.116 | 0.213 | -0.013 | 0.285 | 0.154 | 0.202 | 0.398 | 0.222 |
| TTLL12 (UniProt Q14166) | 0.016 | 0.007 | -0.001 | -0.07 | -0.07 | 0.019 | -0.033 | 0.009 | 0.004 | 0.022 | 0.039 | -0.212 | -0.003 | 0.018 | -0.03 | -0.009 | 0.032 | 0 | 0.003 | 0.039 |
| TGOLN2 isoform 7 (UniProt O43493) | 0.02 | 0.023 | -0.023 | 0.05 | 0.035 | -0.094 | -0.012 | 0.036 | -0.033 | 0.06 | -0.053 | 0.003 | -0.052 | 0.005 | 0.045 | 0.014 | -0.031 | -0.059 | 0.02 | -0.048 |
| TTC12 isoform 2 (UniProt Q9H892) | 0.025 | 0.061 | 0.053 | -0.049 | 0.063 | -0.121 | -0.208 | 0.079 | 0.038 | -0.055 | -0.024 | -0.279 | -0.06 | -0.05 | -0.041 | -0.052 | -0.03 | -0.145 | -0.043 | 0.137 |
| TIMELESS (UniProt Q9UNS1) | 0.035 | 0.031 | 0.039 | -0.058 | 0.043 | 0.013 | -0.094 | -0.07 | 0.035 | 0 | -0.017 | -0.149 | 0.031 | 0 | -0.039 | 0.039 | 0.105 | -0.011 | 0.049 | 0.017 |
| TRAPPC10 (UniProt P48553) | 0.022 | 0.009 | 0.027 | -0.063 | -0.052 | 0.022 | -0.061 | 0.071 | 0.016 | -0.039 | -0.034 | -0.074 | 0.01 | -0.034 | 0.011 | 0.009 | -0.047 | 0.015 | -0.001 | -0.029 |
| TUBB1 (UniProt Q9H4B7) | -0.039 | 0.011 | 0.002 | -0.025 | -0.087 | 0.034 | 0.15 | -0.025 | -0.002 | -0.045 | 0.026 | -0.059 | 0.021 | 0.07 | -0.005 | -0.015 | 0.071 | -0.013 | -0.034 | -0.047 |
